Source: PubChem BioAssay AID488841 (Sanford-Burnham Center for Chemical Genomics, 2010)
The campaign covered roughly 1,400 compounds. About 380 (27%) were called active. The list shows a part of the results. Unmarked numbers belong to inactive results.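 How the source made its calls: active means mean inhibition above 50% across duplicate retests at 10 µM; inactive means the rest.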

Test: yeast NALP1 reporter signal suppression – S. cerevisiae, luminescence, single concentration, NALP1 inhibitor project, confirmation (AID 488841);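 further: plate controls were DMSO in galactose medium for no effect and cells in plain SD medium for full effect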
Settings: S. cerevisiae NALP1/ASC/Caspase-1 reporter, beta-gal luminescence; at 10 µM; active compounds read high

Structure (SMILES)	inhibition
COC(=O)c1cc(=O)n(-c2c(Cl)cc(C(F)(F)F)cc2Cl)[nH]1	28.1%
O=C(NC1CCCC1)C(c1ccccn1)N(C(=O)c1csnn1)C1CC1 (centres undefined)	18.6%
CCC(=O)N1CCc2cc(S(=O)(=O)N3CCc4ccccc43)ccc21	10.5%
CC(=O)/C=C/n1c(=S)oc2ccccc21	6.85%
CCOC(=O)N1CCN(c2c(NCCOC)c(=O)c2=O)CC1	26.4%
CC1=CC(C)(C)Nc2ccc(OC(=O)C(C)N3C(=O)c4ccccc4C3=O)cc21 (centres undefined)	32.8%
Cc1ccc(C(=O)/C=C\C(=O)c2ccc(C)cc2)cc1	51.1% (active)
Cc1c(-c2ccccc2)[n+](=O)c2c(n1[O-])CCC2	22.1%
COc1ccc(C)cc1NC(=O)c1ccc(OC(F)F)cc1	59.4% (active)
COc1cc(OC)c(-c2nnc(-c3ccc(OC)c(OC)c3OC)o2)cc1OC	31.9%
O=C1c2ccccc2C(Nc2ccc(Cl)cn2)N1Cc1ccccc1 (centres undefined)	55.5% (active)
Nc1nc2ccc(Oc3ccccc3)cc2s1	88.2% (active)
O=C(CSCc1cnn(-c2ccccc2)c1-n1cccc1)NCc1ccc2c(c1)OCO2	50% (active)
CNCc1ccccc1Sc1cc(O)ccc1O	26.8%
COc1ccc(N2CCN(CC(=O)NC(=O)NCc3ccco3)CC2)cc1	28.6%
Cc1ccc(N2C(=O)c3ccc(C(=O)O)cc3C2=O)cc1C	28.4%
CCCCNCCOCCOc1ccccc1-c1ccccc1	44%
O=C(Nc1cccnc1)Nc1ccc2c(c1)OCO2	32.1%
Cc1ccc(Cl)cc1N1CCN(S(C)(=O)=O)CC1	39.6%
COc1ccc(/C=C2\COc3ccccc3C2=O)cc1OC	72.8% (active)
CCOC(=O)/C=C/C(=O)Nc1nccs1	45.4%
C=C(C)COc1ccc2c(CC)cc(=O)oc2c1C	63.1% (active)

Structure (SMILES)	inhibition
COc1ccc(CCNC(=O)C2CCN(S(=O)(=O)c3ccc(Cl)cc3)CC2)cc1OC	5.6%
COC(=O)c1ccc(NC(=O)C(=O)N2CCCC2)cc1	45.1%
O=C(CCl)NC(=O)NC12CC3CC(CC(C3)C1)C2	32.7%
C=CCCCCc1nc2ccccc2c(=O)n1N	33%
Cn1cc(C(=O)NCc2ccc(F)cc2)c(=O)c2cc(S(=O)(=O)N3CCCCC3)ccc21	32.6%
Cc1cccc(/C(N)=N/OC(=O)c2ccc3c(c2)OCO3)c1	54.1% (active)
Cc1ccc(NC(=O)CNc2ccc(OC(C)C)cc2)cc1	50.8% (active)
Cc1ccc(NC(=O)Cn2cccc2)c(C)c1	27.8%
CCCNC(=O)c1nnsc1S(=O)(=O)c1ccc(Cl)cc1	95% (active)
C1CCC(C(CC2CCCCN2)C2CCCCC2)CC1 (centres undefined)	54.6% (active)
Cc1cccc(C)c1C(OCCN(C)C)C1CCCCC1 (centres undefined)	37%
Cc1cccc(OCCCSc2nc3ccc(C)cc3[nH]2)c1	56.4% (active)
CCN1/C(=C/c2ccc3ccc(C)cc3[n+]2CC)Sc2ccccc21	21.4%
CN(C)c1ccc(O)c2c1CC1CC3[C@@H](N(C)C)C(=O)C(C(N)=O)=C(O)[C@]3(O)C(=O)C1=C2O (some centres undefined)	28.8%
Cc1sc(-c2ccncc2)nc1OC(=O)c1ccccc1	47.5%
CC(OC(=O)Cc1c(F)cccc1Cl)C(=O)NCCC1=CCCCC1 (centres undefined)	46.2%
Cc1cc(C)c([C@@H]2C[C@H]3CN(C4CCCC4)C(=O)[C@]34CCCN24)c(-n2cccn2)c1	28.9%
CC/C(=N\NC(=O)c1ccccc1Cl)c1ccc(Br)s1	38.6%
CCN(CC)c1ccc(N=Cc2ccc([N+](=O)[O-])o2)cc1	64.2% (active)
O=C1C=CC(=O)N1c1ccc(N2CCCCC2)cc1	70.8% (active)
Cn1cc(S(=O)(=O)N2CCN(c3cccc(C(F)(F)F)c3)CC2)c(=O)n(C)c1=O	7.85%
CCN(CC)c1ccc(/C=N/OC(C)C(=O)Nc2ccc(C)cc2)cc1 (centres undefined)	41%

Structure (SMILES)	inhibition
Cc1cccc(N2C(=O)CC(Sc3ccccc3C(=O)O)C2=O)c1 (centres undefined)	42.5%
CC1CC(C)CN(S(=O)(=O)c2ccc(C(=O)NCc3ccc4c(c3)OCO4)cc2)C1 (centres undefined)	24.1%
CCN1/C(=C\c2ccc3ccccc3[n+]2CC)Sc2cc(C)ccc21	98.2% (active)
O=C1/C(=C\c2cccnc2)CN(Cc2ccccc2)C/C1=C\c1cccnc1	22.2%
CCOC(=O)c1c(C)c(C(=O)NCCCOC(C)C)c(C)n1C	26.2%
CC(C)c1ccc(NCCC(=O)c2cccs2)cc1	44.8%
Cc1cccc(/C=C/C(=O)c2ccc(NC3=NCCCS3)cc2)c1	62% (active)
CC1(O)N(Cc2ccccc2)C(=O)OC12CCCCC2 (centres undefined)	29.2%
Cc1ccc(S(=O)(=O)NCC(=O)N(CC(=O)NC(C)(C)C)Cc2cccs2)cc1	31.3%
CC1(C)CC(=O)c2cc(C(=O)O)c(=O)n(-c3ccccc3)c2C1	32%
OC(CNCCC1C=Nc2ccccc21)Cn1c2ccc(Cl)cc2c2cc(Cl)ccc21 (centres undefined)	40.7%
O=C(Nc1ccc(Br)c(Cl)c1)C1CC1	56.2% (active)
CC(C)NCCCCOc1cccc(Br)c1	43.9%
COC(=O)c1ccccc1NC(=O)C1CCN(C(=O)c2cc(OC)cc(OC)c2)CC1	20.4%
Cc1cc(N/N=C/c2ccc(Cl)cc2)nc(NCc2ccccc2)n1	33.7%
CN(C)S(=O)(=O)c1cccc2c1C(=O)c1ccccc1C2=O	39.2%
CCN(CC)S(=O)(=O)c1ccc2oc(C(=O)NC3CCCc4ccccc43)c(C)c2c1 (centres undefined)	4.35%
S=C(NC1CCCCC1)NN(c1ccccc1)c1ccccc1	21.3%
CCOC(=O)C1CCCCN1Cc1cccc(F)c1 (centres undefined)	19.9%
O=C(/C=C\Nc1cccc(F)c1)c1cccs1	31.6%
